Source: PubChem BioAssay (NCI)
About 83,000 compounds went through this panel and 20% of them were active in at least one assay; those are over-represented in the sample as a whole.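 Each cell line was grown in a 96-well plate and treated with one concentration of compound for 48 hours. Values below 10 were considered active.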 The source made the active and inactive calls.

Legend:
Experiment in all cases: NCI-60 one-dose screen, 48 h (100 = growth as untreated, 0 = no growth, -100 = all killed)
Details in all cases: 10 µM unless noted
[1] = system: EKVX NSCLC
[2] = system: SN12C renal
[3] = system: UO-31 renal
[4] = system: TK-10 renal
[5] = system: ACHN renal
[6] = system: CAKI-1 renal
[7] = system: A498 renal
[8] = system: MOLT-4 leukemia
[9] = system: CCRF-CEM leukemia

Measured: growth

C[C@@H]1C[C@H](N)C[C@H](c2ccncc2NC(=O)c2ccc(F)c(-c3c(F)cccc3F)n2)C1
active: [8] 9.29%
inactive: [1] 74.9% | [2] 58.2% | [3] 25.3% | [4] 67.6% | [5] 60.5% | [6] 27.7% | [7] 35.9%

CC(=O)OC1Oc2ccccc2-c2oc3nc(=N)n(C)c-3cc21 (configuration not stated)
inactive: [1] 122% | [2] 108% | [3] 88.6% | [4] 155% | [5] 110% | [7] 138% | [9] 77%

N#Cc1c(NN)n(C2OC(CO)C(O)C2O)c2ncnc(N)c12 (configuration not stated)
active: [1] -0.0983% | [3] -23.5% | [5] 7.45% | [7] -17.8%
inactive: [2] 16.1% | [4] 11.2%

O=C(NC1CC1)c1ccc(-c2nc3ccc4[nH]ncc4c3c3c2CCCC3)cc1
active: [4] 8.68% | [6] 0.658% | [7] -5.47%
inactive: [1] 55.6% | [2] 48.4% | [3] 25.9% | [5] 17.1% | [9] 29.7% | [8] 38.8%

CCCCCc1c(C)[nH]c(/C=C2\N=C(c3ccc[nH]3)C=C2CC)c1C
active: [1] -90.3% | [2] -89.9% | [3] -85.8% | [4] -88.9% | [5] -94.7% | [6] -82.1% | [7] -90.8% | [8] -58.8%

Cc1cc2nc3c(=O)[nH]c(=O)nc-3n(CC=O)c2cc1C
inactive: [1] 95.6% | [2] 97.7% | [3] 106% | [4] 111% | [5] 105% | [6] 64.8% | [7] 116% | [9] 160% | [8] 109%

COc1cc(Nc2ccnc3ccc(Br)cc23)cc(OC)c1OC
inactive: [1] 53.4% | [2] 41.5% | [3] 40.2% | [4] 56.8% | [5] 37.6% | [6] 31.9% | [8] 32.1%
active: [7] -7.03%

Cc1ccc2nc(CN(CCN(Cc3nc4ccc(C)cc4[nH]3)Cc3nc4ccc(C)cc4[nH]3)Cc3nc4ccc(C)cc4[nH]3)[nH]c2c1
active: [1] -97.5% | [2] -96.7% | [3] -73.7% | [4] -80.9% | [5] -99.2% | [7] -94% | [9] -61.7%

O=C(Cc1ccc(Nc2ccnc(C(F)(F)F)c2)cc1)N/N=C/c1ccccc1O
active: [3] 0.112% | [5] 4.09%
inactive: [1] 25.7% | [2] 36.1% | [4] 22.7% | [6] 32.3% | [7] 145% | [8] 64.4%

Cc1cc(O)ccc1C1=NN(c2ccc(S(N)(=O)=O)cc2)C(=O)CC1
inactive: [1] 52.6% | [2] 70.7% | [3] 65.4% | [4] 114% | [5] 77.6% | [9] 46.2%
active: [7] -2.97%

CNC(=O)c1ccccc1Sc1ccc2c(/C=C/c3ccccn3)n[nH]c2c1
inactive: [1] 53.8% | [2] 27.6% | [3] 17.3% | [4] 54.8% | [5] 31.2% | [6] 30.7% | [8] 13.4%
active: [7] -23.3%

O=C1OCC2=C1C(c1ccc(Cl)c(Cl)c1)c1cc3c(cc1N2CCO)CCC3 (configuration not stated)
inactive: [1] 40.2% | [2] 31.4% | [3] 26.3% | [4] 50.7% | [5] 32.8% | [6] 35.7% | [8] 18.9%

O=c1cc(N2CCOCC2)oc2c(-c3ccc4c(c3)OCCO4)csc12
active: [1] 9.76% | [3] 1% | [4] -14.5% | [5] 6.19% | [7] -41% | [8] 4.69%
inactive: [2] 20.2% | [9] 28%

COc1ccc(-c2cn(-c3cccc(C(=O)/C=C/c4ccc(O)c(OC)c4)c3)c(=O)[nH]2)cc1
inactive: [1] 40.8% | [2] 14.2% | [3] 19% | [4] 35.6% | [6] 24.6%
active: [5] -47.8% | [9] 9.57% | [8] 5.6%

CC(OC(=O)Nc1cccc(Cl)c1)C(=O)O (configuration not stated)
inactive: [1] 103% | [2] 92.7% | [3] 90.7% | [4] 102% | [5] 97.4% | [7] 23.2% | [9] 101%

NC(=O)Nc1ccc2ncnc(Nc3cccc(O)c3)c2c1
inactive: [1] 82.6% | [2] 94.9% | [3] 80.1% | [4] 103% | [5] 103% | [6] 84.8% | [7] 77.4% | [8] 98.8%

COc1ccc2[nH]c(O)c(/C=c3/ccc4c(c3)N=C(c3ccc(F)cc3)N=4)c2c1
inactive: [1] 80.4% | [2] 50.2% | [3] 63.2% | [4] 116% | [5] 31.2% | [6] 20.1% | [7] 92.9% | [9] 42.5% | [8] 67.7%

CC(=O)OC1Oc2cc(C)c(C)cc2-c2oc(=O)c(-c3ccc(F)cc3)cc21 (configuration not stated)
inactive: [1] 81.7% | [2] 83.2% | [3] 62.2% | [4] 120% | [5] 89.5% | [7] 47.9% | [9] 36%

COc1ccc2c(c1)N(CCO)C1=C(C(=O)OC1)C2c1cccc(Br)c1 (configuration not stated)
active: [6] 8.86% | [7] -1.77%
inactive: [1] 37.4% | [2] 27.3% | [3] 32.3% | [4] 60% | [5] 28.4% | [8] 13.9%

CC(=O)c1cccc(Nc2ncnc3ccc(NC(=O)c4ccco4)cc23)c1
inactive: [1] 84.8% | [2] 87.4% | [3] 64.8% | [4] 99.6% | [5] 87.1% | [7] 82.4% | [9] 96.5%

Cc1ccccc1CNc1ncnc2[nH]ncc12
inactive: [1] 71.6% | [2] 112% | [3] 37% | [4] 83.8% | [5] 87.2% | [6] 69% | [9] 146%
active: [8] -58.2%

Cc1ccc2oc(=O)cc(-c3nc4ccc([N+](=O)[O-])cc4[nH]3)c2c1
inactive: [1] 62.6% | [2] 59.7% | [3] 51.7% | [4] 62% | [5] 63% | [7] 43.7% | [9] 51.6% | [8] 39.6%

C=C1NC(=O)C(C(C)CC)NC(=O)C2CSCC(NC(=O)CCC(=O)O)C(=O)NC(Cc3ccccc3)C(=O)NC(C)C(=O)NC(CC(C)CC)C(=O)NC(C(=O)NC(Cc3ccccc3)C(=O)N3CCCC3C(=O)N2)C(C)OC(=O)C(CO)NC(=O)C(C(O)COC)N(C)C(=O)C(C(C)C)NC(=O)C(CC(C)CC)NC1=O (configuration not stated)
inactive: [1] 30.4% [6 µM] | [2] 31.4% [6 µM] | [3] 57.4% [6 µM] | [4] 60.2% [6 µM] | [5] 37.4% [6 µM] | [6] 33.1% [6 µM] | [9] 18.6% [6 µM]

CC(=O)[C@@]1(O)[C@H](C)C[C@H]2[C@@H]3C=C(C)C4=Cc5c(cnn5-c5ccccc5)C[C@]4(C)[C@H]3[C@@H](O)C[C@@]21C
active: [3] -4.99% | [7] -16.8% | [9] -28%
inactive: [1] 13.2% | [2] 41.3% | [4] 34.5% | [5] 42.3%

CCOc1c(C#N)c2c(N)ncnc2n1C1OC(CO)C(O)C1O (configuration not stated)
active: [3] 6.4% | [7] -13% | [9] -8.09%
inactive: [1] 58.4% | [2] 39.2% | [4] 88.4% | [5] 33.9%

CCCCCCCCCCC(C(O)c1ccccc1)N1CCCCC1 (configuration not stated)
active: [3] -1.17% | [6] -21.1% | [9] 0.764% | [8] 6.36%
inactive: [1] 33.5% | [4] 76.8% | [5] 42.1% | [7] 75.1%

Cc1cc(O)c(C2=NN(c3ccc(S(N)(=O)=O)cc3)C(c3ccc(Cl)cc3)C2)c(C)c1Cl (configuration not stated)
inactive: [1] 49.7% | [2] 36.1% | [3] 66.6% | [4] 80% | [5] 58.7% | [7] 87.2% | [9] 11.6% | [8] 14.3%

O=c1[nH]c2cc(Cl)c(Cl)cc2o1
inactive: [1] 68.3% | [2] 95.5% | [3] 99.6% | [4] 113% | [5] 104% | [7] 92.7% | [9] 118% | [8] 106%

Nc1n[nH]c2ccc([C@@H]3Nc4c(F)cc5[nH]ncc5c4[C@H]4C5CCC(C5)[C@@H]34)cc12 (some centres not stated)
inactive: [1] 31.7% | [3] 28.2% | [4] 61% | [5] 22.7% | [6] 17.3% | [9] 18.1% | [8] 22.9%
active: [7] -28.6%

O=C1OC(c2ccc(-c3ccccc3)cc2)=C/C1=C/c1c(Cl)cccc1Cl
inactive: [1] 86% | [2] 95.3% | [3] 81.1% | [4] 88% | [5] 105% | [7] 93.5% | [8] 97.8%
active: [9] -14%

CN1CCN(c2ccc(N3Cc4ccccc4OC4=C3C(=O)c3c(O)ccc(O)c3C4=O)cn2)CC1
active: [1] -1.22% | [2] -62% | [3] -99.5% | [4] -98.7% | [5] -100% | [7] -20.7% | [9] -12.7% | [8] -17.8%

CN(C)c1ccc(C(c2ccccc2)c2ccc(N(C)C)cc2)cc1
inactive: [1] 102% | [3] 62.1% | [4] 122% | [5] 97.9% | [6] 93.1% | [7] 107% | [9] 99.2% | [8] 85.7%
